Reference: PubChem BioAssay (NCI)
Where “and” joins values, the source holds several entries; their conditions need not be identical. Identical values can stand only once. About 83,000 compounds went through this panel and 20% of them were active in at least one assay; those are over-represented in the sample as a whole.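 The endpoint reported here, percent growth, reads 100 for growth as untreated, 0 for no net growth and -100 for all cells dead.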

Experiments:
Experiment in all cases: NCI-60 one-dose screen, 48 h (100 = growth as untreated, 0 = no growth, -100 = all killed)
Details in all cases: 10 µM unless noted; active = growth percent below 10; inactive = the rest
[1] = test system: HT29 colon
[2] = test system: SNB-75 CNS
[3] = test system: SNB-19 CNS
[4] = test system: U251 CNS
[5] = test system: PC-3 prostate
[6] = test system: SK-MEL-5 melanoma
[7] = test system: UACC-62 melanoma
[8] = test system: LOX IMVI melanoma
[9] = test system: SK-MEL-28 melanoma
[10] = test system: SK-MEL-2 melanoma
[11] = test system: EKVX NSCLC
[12] = test system: SN12C renal
[13] = test system: TK-10 renal
[14] = test system: ACHN renal
[15] = test system: CAKI-1 renal
[16] = test system: A498 renal
[17] = test system: HL-60(TB) leukemia
[18] = test system: CCRF-CEM leukemia
[19] = test system: HCT-15 colon
[20] = test system: UO-31 renal

Measured: growth

OCCNC1CCCCC1
inactive: [1] 109% | [2] 96.3% | [3] 105% | [4] 106% | [5] 103% | [6] 103% | [7] 97.2% | [8] 104% | [9] 104% | [10] 104% | [11] 97.9% | [12] 100% | [13] 106% | [14] 102% | [15] 102% | [16] 93.4% | [17] 100% | [18] 103%

ClCc1ccc(Cl)c(Cl)c1
inactive: [19] 98.6% | [1] 109% | [2] 104% | [4] 100% | [5] 91.9% | [6] 92.2% | [7] 97.9% | [8] 104% | [9] 111% | [12] 97.9% | [20] 91.2% | [14] 96.8% | [15] 109% | [16] 95.5% | [17] 105% | [18] 96.3%

CCC(=O)C(CC(C)N1CCCCCC1)(c1ccccc1)c1ccccc1 (stereo not given)
inactive: [1] 67.1% | [2] 115% | [3] 95.2% | [4] 100% | [5] 89.2% | [6] 98.2% | [7] 94.4% | [8] 103% | [9] 94.7% | [10] 103% | [11] 90.8% | [12] 97.8% | [20] 67.3% | [13] 84% | [14] 97.6% | [15] 79% | [16] 84.5% | [17] 95.5% | [18] 96.1%

O=[N+]([O-])c1ccc(OCc2ccc(S(=O)(=O)F)c(Cl)c2)c(Cl)c1
inactive: [19] 84.6% | [1] 99.2% | [2] 92.8% | [4] 107% | [5] 91.4% | [6] 99.6% | [7] 92.6% | [8] 93% | [9] 119% | [11] 112% | [12] 97.7% | [20] 70% | [13] 102% | [14] 92.7% | [15] 102% | [17] 88.9% | [18] 87.9%

Cc1c(C)c(N)c(C)c(C)c1N
inactive: [1] 25.7% | [2] 110% | [3] 82.1% | [4] 78.1% | [5] 73.6% | [6] 93% | [7] 66.3% | [8] 51.9% | [9] 106% | [10] 15% | [11] 108% | [12] 72.6% | [20] 60.6% | [13] 90.8% | [15] 46.6% | [16] 102% | [17] 103% | [18] 91.8%

CN(C)[C@@H]1C(=O)C(C(N)=O)=C(O)[C@@]2(O)C(=O)C3=C(O)c4c(O)ccc(Cl)c4[C@@](C)(O)[C@H]3C[C@@H]12
inactive: [1] 85.2% and 109% | [2] 87.2% and 84.1% | [3] 98.4% and 97.9% | [4] 89.9% and 103% | [5] 81.6% | [6] 98.9% and 100% | [7] 72.9% and 89.5% | [8] 86% and 95.6% | [9] 109% and 112% | [10] 81.6% and 24.7% | [11] 111% and 98.3% | [12] 93.7% and 103% | [20] 55.1% and 82.1% | [13] 86.9% | [14] 70.9% and 94.4% | [15] 73.1% and 99.6% | [16] 92.2% and 110% | [17] 100% | [18] 94.1% and 101%

Cc1ccc(N2CCN(CCC#N)CC2)cc1
inactive: [1] 103% | [2] 79.5% | [3] 87.9% | [4] 97.8% | [5] 92.5% | [6] 82% | [7] 98.6% | [8] 101% | [9] 98.7% | [10] 110% | [11] 95.5% | [12] 96% | [20] 82.6% | [13] 89.5% | [14] 101% | [15] 87.1% | [16] 137% | [17] 87% | [18] 92%

CNC(=O)Oc1ccc(Cl)cc1SSc1cc(Cl)ccc1OC(=O)NC
inactive: [1] 106% | [2] 86.8% | [3] 86.8% | [4] 52.7% | [5] 73% | [6] 43.4% | [7] 49.7% | [8] 85.8% | [9] 82% | [10] 77.5% | [11] 109% | [12] 70.9% | [20] 64.6% | [13] 123% | [14] 87.2% | [15] 97.1% | [16] 98% | [17] 61.3% | [18] 50.7%
